Compound activity as filed in PubChem.
IL1B secr inh – blocks inflammasome-driven IL-1 beta release; AID 743279; THP-1 LPS/ATP IL-1B secretion, AlphaLISA, 16 h; stronger effect = lower value; 4.7% of 360,000 active; activity change, % at 57.5 µM; in the data active = activity change below about -50%; inconclusive = mostly about -30% to -49%
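Secreted IL-1B measured by AlphaLISA bead assay after 16 h compound exposure of THP-1 cells; compounds (final up to 57.5 uM) added 1 h before LPS (250 ng/mL) and ATP (1.25 mM) stimulation; lower signal means less secretion.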
HT1080NT lethal – kills 2HG-producing HT-1080-NT fibrosarcoma cells; HT-1080-NT fibrosarcoma viability, CellTiter-Glo ATP luminescence, 48 h; Potency, µM (top dose mostly 46.1 µM), actives largely listed as cytotoxic; 1.6% of 360,000 active;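 also: NT is the 2HG producing partner of a matched IDH1 knockdown line; nearly all actives have a fitted effect of over 55% in size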
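A 48-hour cytotoxicity screen used HT-1080-NT cells plated 2 hours before compound delivery. ATP-based CellTiter-Glo luminescence measured viability, normalized to DMSO and no-cell controls.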
TDP1 cell CPT – growth inhibition of DT40 Tdp1-/-;hTDP1 cells with camptothecin (screen for TDP1 inhibitors) | chicken DT40 Tdp1-/-;hTDP1 cells + 20 nM CPT, ATP luminescence, 48 h | Potency, µM (titrated, usually from 46.2 µM), usual class: inhibitors | 12% of 420,000 active; also: nearly all actives have a fitted effect of over 55% in size
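Chicken DT40 Tdp1-/- cells complemented with human TDP1, 400 cells/well, exposed to compounds plus 20 nM camptothecin for at least 48 h at 37 C; viability read as ATP content by CellTiter-Glo luminescence.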
ELG1 repair inh – blocks ELG1-dependent DNA repair in HEK293T cells. HEK293T ELG1-luciferase reporter, luminescence, 16 h; DNA damage induced by 5-fluorouridine. Potency, µM (titrated, usually from 46.1 µM), usual class: inhibitors. AID 504467. 2.3% of 330,000 active; also: nearly all actives have a fitted effect of over 55% in size
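Cells (2,000 per well) received 5-fluorouridine plus test compound or DMSO and were incubated 16 hr at 37 °C, 5% CO2. Luciferase activity was read by luminescence 30 min after ONE-Glo addition; signal suppression marked inhibition of damage-induced ELG1 function.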
HT1080 IDH1KD tx – kills HT-1080 cells with IDH1 knockdown | Potency, µM (doses to about 46.1 µM), most hits filed as cytotoxic | 2% of 360,000 active | HT-1080 IDH1 knockdown viability, ATP luminescence, 48 h
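After a 2 h attachment period, IDH1KD HT-1080 cells took pin-transferred compound for 48 h at 37 °C; ATP-based luminescence after 10 min room-temperature reagent incubation reported viability.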
TDP1 cell noCPT – qHTS for Inhibitors of human tyrosyl-DNA phosphodiesterase 1 (TDP1): qHTS in cells in absence of CPT. DT40 Tdp1-/- hTDP1 cells, no CPT, ATP luminescence, 48 h. Potency, µM (top dose mostly 46.2 µM), most hits filed as inhibitors. 15% of 420,000 active. AID 686978, 2013; also: nearly all actives have a fitted effect of over 55% in size
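Growth kinetics read by CellTiter-Glo luminescence after ≥48 hr at 37 °C. Cells: DT40 Tdp1-/- stably carrying human TDP1, 400 per well, compound exposure in the absence of CPT (DMSO vehicle).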
Numbers stand for hits; – = inactive; ? = inconclusive; · = not tested or not shown; [ ] = another dose, or the depositor's remark. The list is not random: actives were taken first. Their share in the collection is about 19%. Unless noted, calls follow the shape of the dose curve; as a rule, active = well fitted curve in the direction sought with a large enough effect; inconclusive = small, poorly fitted or top-dose-only effect, or another doubt; inactive = no such curve, though single readings can be large; an effect the other way counts as inactive or inconclusive.

SMILES	IL1B secr inh	HT1080NT lethal	TDP1 cell CPT	ELG1 repair inh	HT1080 IDH1KD tx	TDP1 cell noCPT
CSc1ccc(C(O)c2ncc(-c3ccccc3F)[nH]2)cc1 (centres undefined)	–	–	29.1µM	·	–	?
CC(C)CNC(=S)N1CCC(c2nc(-c3ccc(F)cc3)no2)CC1	–	?	21µM	?	?	21µM
COC(=O)CCC(=O)NNC(=O)C1CC1(c1ccccc1)c1ccccc1 (centres undefined)	–	–	–	–	–	–
Cc1sc2ncn(CC(=O)Nc3cccc(C(F)(F)F)c3)c(=O)c2c1S(=O)(=O)N1CCN(C)CC1	·	·	?	·	·	–
Cc1ccc2c(c1)NC(=O)[C@@]1(C)[C@@H](c3ccccc3)[C@H]3COc4ccccc4[C@@H]3N1C2=O	?	–	?	–	–	?
CCOC(=O)N1CCN=C1SCc1ccc(C(F)(F)F)cc1	-81.8	–	–	–	–	?
Cc1ccc2nc3n(c(=O)c2c1)-c1ccccc1C(=O)NC3Cc1ccccc1 (centres undefined)	·	·	·	–	·	·
Cc1ccc(NC(=O)c2ccc3c(c2)OCO3)cc1S(=O)(=O)N1CCOCC1	–	–	?	18µM	–	?
COc1ccc(C2=NN(C(=O)CSc3nc4ccccc4s3)C(c3ccc(OC)cc3)C2)cc1 (centres undefined)	–	–	13µM	–	–	12µM
COc1ccc(S(=O)(=O)N2CCC(C(=O)NCCC(=O)NCc3ccccc3OC)CC2)cc1	–	–	–	–	–	–
CCc1cccc(CC)c1NC(=O)COC(=O)CC1c2ccccc2CCN1S(=O)(=O)c1ccc(F)cc1 (centres undefined)	–	–	?	?	–	23.1µM
Cc1nnc(N2CCN(c3ccccc3)CC2)c2c1nnn2Cc1ccc(F)cc1	·	·	16µM	·	·	?
COc1ccccc1N(CC(=O)Nc1c(C)cccc1C)S(C)(=O)=O	–	–	–	–	–	–
Cn1nccc1C(=O)N1CCCC(N2CCN(Cc3ccc4c(c3)OCO4)CC2)C1 (centres undefined)	–	–	–	–	–	–
COc1cc(NC(=O)c2ccc(Cl)cc2)c(OC)cc1NC(=O)CN1CCOCC1	?	–	?	?	–	?
Cc1ccc(S(=O)(=O)/N=C(\CCl)N2CCOCC2)cc1	-52	–	15µM	15µM	?	16µM
Cc1nonc1C1CCCN1C(=O)c1cc(COc2ccc(F)cc2Cl)on1 (centres undefined)	–	–	?	–	–	?
Cc1nnc(SCc2nc3scc(-c4ccccc4)c3c(=O)[nH]2)s1	–	–	–	–	–	–
Brc1ccc(C2Nc3cccc4cccc(c34)N2)s1	–	–	20.6µM	–	–	?
O=C(NCc1ccc2c(c1)OCO2)c1cc(-c2ccccc2)c(N2CCOCC2)s1	?	–	?	18.3µM	–	20.6µM
COc1cc(/C=C/C(=O)O)cc(S(=O)(=O)Nc2ccccc2C(=O)NCc2ccco2)c1OC	–	–	–	–	–	–
Cc1cccn2c(=O)c(/C=C(\C#N)S(=O)(=O)c3ccccc3)c(Oc3ccc(Cl)cc3)nc12	–	–	?	?	–	18.4µM
CCOc1ccc(NS(=O)(=O)c2ccc3[nH]c4c(c3c2)CCCC4)cc1	·	·	–	·	·	?
O=[N+]([O-])c1ccc(-c2c(-c3ccccc3)ncc3ccc(F)cc23)cc1	–	–	?	?	–	?
Cc1cc(C)n(C2CC(=O)N(c3cccc(Cl)c3)C2=O)n1 (centres undefined)	–	–	14.6µM	–	–	?
SMILES	IL1B secr inh	HT1080NT lethal	TDP1 cell CPT	ELG1 repair inh	HT1080 IDH1KD tx	TDP1 cell noCPT
CC(C)(C)NC(=O)CCN(/N=C/c1ccccc1O)C1=NS(=O)(=O)c2ccccc21	–	–	21µM	–	–	15µM
CC(C)Cn1c(N)c(C(=O)CSc2ccccc2)c(=O)n(C)c1=O	–	–	16µM	23µM	–	8.2µM
CC1=C(C(=O)Nc2ccccc2)C(c2cccnc2)n2nc(SCc3ccccc3F)nc2N1 (centres undefined)	·	·	–	·	·	–
CC(=O)N1CCC[C@@]2(CCN(C(c3ccccc3)c3ccccc3)C2)C1	·	·	–	·	·	–
CCC(C)c1ccc(OCC(=O)Nc2cccc3ccc(C)nc23)cc1 (centres undefined)	·	·	?	·	·	–
CCCCNC(=O)c1sc2ncccc2c1-n1cccc1	·	·	12µM	·	·	–
COc1ccc(Cn2c(/C=C/c3ccccc3)nc3ccccc32)cc1	-78.4	11.2µM	?	?	?	–
Cc1ccc2cc(CN(CCO)Cc3nnnn3Cc3ccc(F)cc3)c(=O)[nH]c2c1	–	–	?	?	–	?
c1ccc(C(Cc2nc(-c3ccncc3)no2)c2ccccc2)cc1	–	–	18µM	–	–	?
COc1ccc(-c2nc3ccccc3o2)cc1NC(=O)COc1c(C)cc(Cl)cc1Cl	·	·	2.9µM	·	·	5.2µM
Cc1ccc(NC(=O)C2(C)Cc3ccccc3C(=O)O2)c(C)c1 (centres undefined)	·	·	–	·	·	?
Nc1nc2cc(Cl)ccc2cc1C(=O)NCCCc1ccccc1	–	?	?	·	–	15µM
COc1cccc(NC(=O)C(=O)NCCc2csc(-c3ccc(C(F)(F)F)cc3)n2)c1	·	·	?	·	·	–
Cc1ccc(N=C2NC(=O)/C(=C/c3cccnc3)S2)c(C)c1	?	?	–	–	–	–
CC(Oc1ccc(S(=O)(=O)N2CCCC2)cc1[N+](=O)[O-])C(=O)NC1(C#N)CCCCC1 (centres undefined)	–	–[9.24 µM]	–	–	–	?
CCC(C)(C)n1nnnc1CN1CCC(NC(=O)c2ccc(Br)cc2)CC1	–	–	?	?	–	21µM
Cc1ccccc1NC(=O)CN1CCN(c2ccc(F)cc2)CC1	–	–	?	·	–	?
CC(C)(C)OC(=O)[C@H](CCCCN)NC(=O)c1[nH]cnc1C(=O)N[C@@H](Cc1ccccc1)C(=O)OCc1ccccc1	–	–	?	–	–	–
COc1cccc(OCc2nc3ccccc3c(=O)n2N)c1	–	–	?	?	–	–
COCCNC(=O)CC(=O)N/N=C/c1ccc(C(=O)OC)cc1	–	?	–	–	–	–
O=C(c1ccc2c(c1)OCO2)N1CCN(c2ccc(Cl)cc2)CC1	–	–	–	?	–	?
COc1cc(NC(=O)Nc2ccccc2OC)c(OC)cc1NC(=O)CN1CCCCC1	–	–	?	?	–	?
O=S(=O)(NCc1ccc(F)cc1)c1ccc2[nH]c3c(c2c1)CCCC3	·	·	?	·	·	16µM
Cc1c(NC(=O)COC(=O)c2cccc(F)c2)c(=O)n(-c2ccccc2)n1C	–	–	–	·	–	–
CC(=O)/C=C1/C(=O)Nc2ccccc21	–	?	6.51µM	–	?	3.66µM
